Measurements from PubChem BioAssay AID2825 (Sanford-Burnham Center for Chemical Genomics, 2010).
Out of some 330,000 compounds screened, about 1,300 (0.39%) were called active. This excerpt belongs to a sample that is enriched for actives. Values without a mark were called inactive.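 Rule for the calls: active = inhibition of 50% or more; inactive = inhibition below 50%.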

test: blockers of yeast NLRP3/ASC/caspase-1 reporter – luminescence, uHTS, primary screen (AID 2825); details: Yeast reconstituted NLRP3/ASC/caspase-1, beta-gal luminescence, 24 h; at 10 µM; active compounds read high;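 note: plate controls were induced DMSO wells for no effect and uninduced yeast grown without galactose for full effect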

Row | SMILES | inhibition
1 | Cc1ccc(-c2nn(C(C)(C)C)c3ncnc(N)c23)cc1 | 90.7% (active)
2 | Cc1cc(C)c(C#N)c(SCc2ccc3c(c2)OCO3)n1 | 7.1%
3 | CCn1c(=S)sc2c(=O)n(CC(=O)Nc3ccc(OC)cc3)c(C)nc21 | 18.2%
4 | CSc1ccc(CN(C)CC(=O)NCc2ccc(F)cc2)cc1 | 30.5%
5 | Cn1c(COc2ccc(Cl)cc2)nc2ccccc2c1=O | 35.3%
6 | CCOc1ccc(C(O)Cc2nc3ccccc3n2C)cc1 (centres undefined) | 32.1%
7 | CCOc1ccc(C2/C(=C(/O)c3ccc4c(c3)CC(C)O4)C(=O)C(=O)N2CCCn2ccnc2)cc1 (centres undefined) | 15.6%
8 | COc1ccc(CC(=O)Nc2sc(Cc3ccccc3)c(C)c2C(N)=O)cc1 | 25.1%
9 | Cc1cc(C)c(/C=C2\C(=O)Nc3ccccc32)[nH]1 | 55.4% (active)
10 | Cc1ccc2nsnc2c1S(=O)(=O)N1CCCC1C(=O)O (centres undefined) | 14.6%
11 | Cn1c(=NC(=O)c2ccco2)sc2cccc(F)c21 | 51% (active)
12 | CC(C)n1c(CN2CCN(Cc3ccccc3)CC2)nc2ccccc21 | 18.2%
13 | CC(C)Cc1cc(C(=O)Nc2cc(Br)ccc2O)no1 | 29.5%
14 | O=C(Oc1cccc(O)c1)C1CCCCC1 | 9.17%
15 | O=C(NCc1ccc2c(c1)OCO2)c1sccc1Br | 40.9%
16 | O=C(c1ccccc1)c1cc(-c2ccccn2)c(N2CCOCC2)s1 | -6.23%
17 | COc1ccccc1C1C(C#N)=C(N)Oc2c1c(-c1ccccc1)nn2-c1ccccc1 (centres undefined) | 9.88%
18 | CCC(C)Sc1nc2c(cnn2-c2ccc(F)cc2)c(=O)[nH]1 (centres undefined) | -8.33%
19 | O=C(N/N=C/c1cccc([N+](=O)[O-])c1)C1CC(=O)N(c2ccc(Br)cc2)C1 (centres undefined) | 4.22%
20 | N#Cc1nc(COc2ccc(-c3ccccc3)cc2)oc1NCc1cccnc1 | 2.98%
21 | FC(F)(F)c1cccc(NC(=S)Nc2cccc(Cl)c2)c1 | 2.63%
22 | O=C(O)C1CCCN1C1=NS(=O)(=O)c2ccccc21 (centres undefined) | -1.91%
23 | O=C(NCc1ccc2c(c1)OCO2)c1c(O)nc2sccn2c1=O | 56% (active)
24 | O=C(CN1C(=O)C2C3C=CC(C3)C2C1=O)Nc1nc(-c2ccccn2)cs1 (centres undefined) | 2.29%

Row | SMILES | inhibition
25 | COc1cccc(C(=O)Oc2cc(C)[nH]c(=O)c2[N+](=O)[O-])c1 | 16%
26 | Cc1ccc(CNC(=O)Cn2cnc(S(=O)(=O)N3CCCCC3)c2)o1 | 4.74%
27 | Cc1ccc(OCc2nc(C#N)c(N3CCCC3)o2)cc1 | 63% (active)
28 | Cc1cc(=O)oc2cc(NC(=O)C(C)Oc3ccccc3)ccc12 (centres undefined) | 10.8%
29 | Cc1ccc(NC(=O)O/N=C/c2cccc([N+](=O)[O-])c2)cc1 | 18.6%
30 | C=CCN1C(=O)C(O)(CC(=O)c2ccc(Cl)cc2)c2ccccc21 (centres undefined) | -10.4%
31 | Cc1ccccc1N1CCN(C2CCCN(C(=O)c3ocnc3C)C2)CC1 (centres undefined) | 25.2%
32 | O=C(c1ccncc1)N1CCN(S(=O)(=O)c2cc(C(F)(F)F)cc(C(F)(F)F)c2)CC1 | 6.83%
33 | COc1cc(N2C(=O)CC3(CCCC3)CC2=O)cc(OC)c1OC | 3.58%
34 | Oc1ccc(/C=N/Nc2ccc(C(F)(F)F)cn2)cc1O | 11.3%
35 | Cc1cccc(C)c1NC(=O)CCS(=O)(=O)c1cccc2nsnc12 | -0.246%
36 | Cn1nccc1/C=N\NC(=O)c1ccc(Cl)cc1 | 19.2%
37 | CCSc1nc2sc3c(c2c(=O)n1-c1ccc(C)cc1)CCN(C)C3 | 58.9% (active)
38 | O=C(/C=C/c1ccco1)Nc1ccc(Oc2ccccc2)cc1 | 22.4%
39 | O=C(Nc1ccccc1C(F)(F)F)c1cc(-c2ccc(O)cc2)on1 | 32%
40 | COc1cc(CNCc2ccc3c(c2)OCO3)c([N+](=O)[O-])cc1OC | 20.4%
41 | CCN1CCN(c2sc(S(C)(=O)=O)nc2S(=O)(=O)c2ccc(Cl)cc2)CC1 | 2.79%
42 | Cc1ccc(O)c(NC(=O)c2cc(-c3ccco3)on2)c1 | 56.4% (active)
43 | Cc1nn(CCOc2ccccc2)c(=O)n1-c1ccccc1F | -0.993%
44 | O=S(=O)(c1ccc(Cl)cc1)c1nc(-c2ccco2)oc1N1CCCCC1 | 22.9%
45 | O=C(c1cccc(S(=O)(=O)N2CCCC2)c1)N(Cc1ccco1)C1CCS(=O)(=O)C1 (centres undefined) | 19.1%
46 | Cc1ccc(-c2nnc(Nc3ccc(C(=O)N(C)C)cc3)c3ccccc23)cc1S(N)(=O)=O | 15.1%
47 | Cc1c(C(=O)OCC(=O)N2CCCC2=O)oc2ccccc12 | 28.6%
48 | O=C(CNC(=O)c1ccc(Br)o1)Nc1ccccc1 | 22.4%

Row | SMILES | inhibition
49 | Cc1cc(O)c(C(=O)/C=C/c2c(F)c(F)c(F)c(F)c2F)c(=O)o1 | 12.5%
50 | COc1ccc(OCC(=O)NCCS(=O)(=O)N2CCN(c3ccc(F)cc3)CC2)cc1 | 7.19%
51 | C[C@@H]1C[C@@H]2O[C@H]2/C=C\C=C\C(=O)Cc2c(Cl)c(O)cc(O)c2C(=O)O1 | 53.1% (active)
52 | CCn1nc(C(=O)NNS(=O)(=O)c2cc(/C=C/C(=O)O)cc(OC)c2OC)c2ccccc2c1=O | -0.224%
53 | CCCN(CCc1ccccc1)C1CCc2c(O)cccc2C1 (centres undefined) | 22.2%
54 | O=C1CC2(CCCC2)C(=O)N1CN1CCN(S(=O)(=O)c2ccc(F)cc2F)CC1 | 20.4%
55 | CCCN(CC1CC1)C(=S)NC(=O)c1ccccc1Br | 50.5% (active)
56 | O=C(Nc1ccc2oc(-c3ccccc3F)nc2c1)c1ccco1 | 54.8% (active)
57 | Nc1c(-c2cccc(Cl)c2)cnn1-c1cccc([N+](=O)[O-])c1 | 50.4% (active)
58 | CN1CCN(C(=O)/C(=C\c2cccs2)NC(=O)c2cccs2)CC1 | 7.81%
59 | Cc1ccc(CSc2nsc(C)c2C#N)cc1 | 63.5% (active)
60 | NC(=O)N1CCCC1C(=O)Nc1ccc(Cl)c(Cl)c1 (centres undefined) | -1.49%
61 | N#CC1(NC(=O)COC(=O)Cc2n[nH]c(=O)c3ccccc23)CCCCC1 | 17.9%
62 | C=CCn1c(SCC(N)=O)nnc1-c1cc2c(s1)CCC(CC)C2 (centres undefined) | 4.35%
63 | CC(NC(=O)c1ccco1)C(=O)Nc1nc(-c2ccccn2)cs1 (centres undefined) | 6.56%
64 | O=C(CSc1ccc([N+](=O)[O-])cn1)Nc1ccc(N2CCOCC2)cc1 | -5.97%
65 | CCc1cc(-c2n[nH]c(=S)n2CC(C)C)cs1 | 29.7%
66 | COc1ccc(NC(=O)C2CCC(CNC(=O)[C@@H]3Cc4ccccc4CN3)CC2)cc1 (some centres undefined) | -1.77%
67 | COc1cnn(-c2ccc([N+](=O)[O-])cc2)c(=O)c1Cl | -39.9%
68 | CCc1ccc(-c2nnn(Cc3nc4ccccc4s3)n2)cc1 | 31.8%
69 | CCc1cccc(OC2OC(CO)C(O)C(O)C2NC(C)=O)c1 (centres undefined) | -4.24%
70 | Cn1c(N)c(C(=O)COC(=O)c2cccc(S(=O)(=O)N3CCOCC3)c2)c(=O)n(C)c1=O | 3.26%
71 | Oc1c(Cl)cc(Cl)c(Cl)c1Cc1c(O)c(Cl)cc(Cl)c1Cl | 95.9% (active)
72 | N#Cc1ccc(OCc2nnc(-c3ccc([N+](=O)[O-])cc3)o2)cc1 | 20.8%

Row | SMILES | inhibition
73 | C=CCn1c(CNS(=O)(=O)c2ccc(Br)cc2)nnc1SC | 14.4%
74 | COC(=O)CCNC(=O)c1ccc2[nH]c(C)c(C)c2c1 | -4.49%
75 | COc1cc(OC)c(C(=S)N2CCCC2)cc1OC | 16%
76 | CCn1c(=O)c(C(=O)NCc2ccc3c(c2)OCO3)c(O)c2ccccc21 | 17.1%
77 | CC1CCN(C(=S)NC(=O)c2ccccc2Br)CC1 | 15.7%
78 | CCOP(=O)(OCC)C(Nc1cccc(C)c1)c1ccc(F)cc1 (centres undefined) | 3.8%
79 | O=C(c1ccc(S(=O)(=O)N2CCCC2)cc1)N1CCN(c2ccccc2F)CC1 | 11.6%
80 | O=C(Nc1cccc(-c2nc3ncccc3o2)c1)c1ccco1 | 18.2%
81 | CC(C)(c1ccccc1)c1ccc(OCCN)cc1 | 54.5% (active)
82 | COc1ccc(NS(=O)(=O)c2cc3c(cc2C)N(C(C)=O)CCO3)cc1 | 25.6%
83 | CC1(C)Cc2c(sc3nc(SCC(=O)NCc4ccccc4)n(-c4ccccc4)c(=O)c23)CS1 | -8.33%
84 | Cc1cc(Cl)nc(NC(=O)Nc2cccc(Cl)c2)n1 | 25.9%
85 | O=C(CSc1ccc(-c2ccc(-n3cccn3)cc2)nn1)Nc1ccc([N+](=O)[O-])cc1 | 51.4% (active)
86 | Cc1cccc(NC(=O)c2ccc([N+](=O)[O-])o2)c1 | -4.88%
87 | CC1CCN(c2oc(-c3ccccc3F)nc2C#N)CC1 | 26.9%
88 | CCOc1ccc(OCC)c(-c2c(=O)n(OCc3ccc(Cl)cc3)c3ccccc3[n+]2[O-])c1 | 3.29%
89 | O=C(COc1cccc(F)c1)Oc1ccc(C(=O)c2ccccc2)cc1 | -40.2%
90 | CC1CC2=C(CC1/C=N/NC(N)=S)C(C)(C)CCC2 (centres undefined) | 68.6% (active)
91 | CC(C)n1c(COc2ccccc2)nc2ccccc21 | 57.2% (active)
92 | N#Cc1nc(Cc2ccccc2)oc1NCCc1ccccc1 | 53.8% (active)
93 | CCN(CC)C(=O)c1sc2nc(-c3ccccc3)ccc2c1N | 20.7%
94 | COc1ccc(NC(=O)COC(=O)c2ccncc2)c(OC)c1 | 18.3%
